Data published in PubChem BioAssay AID802 (Columbia University Molecular Screening Center, 2007).
Among all 95,000 compounds or so, about 460 (0.48%) were called active.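 How the source made its calls: active means inhibition above the batch mean plus 3 SD, with images confirmed as a hit by eye (cut at about 37% in these data); inconclusive means inhibition above that limit but hit not confirmed in images; inactive means inhibition not above that limit.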 This excerpt belongs to a sample that is enriched for actives.

Assay: inhibitors of TNFa-induced VCAM1 expression, primary screen, imaging, HUVEC, TNFa stimulus, immunofluorescence (AID 802);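 further: 0% = TNF-stimulated DMSO wells and 100% = unstimulated control wells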
Conditions: HUVEC TNFa-induced VCAM-1 immunofluorescence, high-content imaging; at 2 µM; active compounds read high

Row | Structure (SMILES) | inhibition
1 | O=C(Nc1ccc(Cl)cc1)c1ccsn1 | -10% (inactive)
2 | CCOC(=O)C1(S(=O)(=O)c2ccccc2)CCN(Cc2ccccc2)CC1 | -5.9% (inactive)
3 | NC(=O)COc1ccc(/C=N/NC(=O)C2CCCN2S(=O)(=O)c2ccc(Cl)cc2)cc1 (stereo not given) | 17.1% (inactive)
4 | CC1(C)CC(CC(=O)O)C(=O)O1 (stereo not given) | 20.1% (inactive)
5 | CC(C)(C)OC(=O)c1c(N)n(CCCN2CCCC2=O)c2nc3ccccc3nc12 | -22.1% (inactive)
6 | CCn1nccc1C(=O)Nc1ccc(Cl)c(Cl)c1 | 2.3% (inactive)
7 | COCCn1c(SCc2nnc(-c3ccc(OC)c(OC)c3)o2)nc2sc3c(c2c1=O)CCC3 | -4.9% (inactive)
8 | CCN(CC)CCn1c(=S)[nH]c2ncccc2c1=O | 11% (inactive)
9 | FC(F)(F)c1cc(-c2ccco2)nc(NCc2ccc(Cl)cc2)n1 | 9.6% (inactive)
10 | Cc1cc(C)n(-c2cc(Oc3ccccc3)ncn2)n1 | 13.4% (inactive)
11 | O=C(CSc1ncnc2c1cnn2CCc1ccccc1)Nc1ccc(F)cc1 | 1.7% (inactive)
12 | COc1ccccc1NC(=O)C1CCCN(c2cc(C)nc3ncnn23)C1 (stereo not given) | 3.1% (inactive)
13 | C/C(=C\C(=O)c1cccnc1)Nc1ccc(C)c(C)c1 | 89.1% (active)
14 | C=CCn1c(N)c(C(=O)OCC(C)C)c2nc3ccccc3nc21 | 94.4% (active)
15 | O=c1c([N+](=O)[O-])cc(C(F)(F)F)cn1Cc1cccc(Cl)c1 | 3.2% (inactive)
16 | CCc1cc(C(c2ccccc2OC)N2CCOCC2)c(NC(=O)c2ccccc2)s1 (stereo not given) | 3.5% (inactive)
17 | Cc1n[nH]c(=S)n1/N=C/c1ccc(Br)o1 | 4.4% (inactive)
18 | O=C(Nc1ccccc1)c1nnsc1S(=O)(=O)c1ccc(Cl)cc1 | 59.3% (active)
19 | COc1ccc(Nc2cc(=O)oc3ccccc23)cc1 | 88.9% (active)
20 | CCOc1ccc(-n2c(N)c(C(=O)NCC3CCCO3)sc2=S)cc1 (stereo not given) | -3.3% (inactive)
21 | CN(CC#CCC(c1ccccc1)c1ccccc1)C(C)(C)C | 5.2% (inactive)
22 | COc1cc2cc(CN(CCN3CCCC3)C(=O)Nc3ccccc3Cl)c(=O)[nH]c2cc1OC | 28.3% (inactive)
23 | COCCNC(=O)c1onc(CSc2cccc(C)c2)c1C(=O)O | 13.5% (inactive)
24 | CCN(CC)CCN1C(=O)C(=O)/C(=C(/O)c2cnn(-c3ccccc3)c2C)C1c1cccs1 (stereo not given) | -0.9% (inactive)

Row | Structure (SMILES) | inhibition
25 | CCOC(=O)N1CCN(C(=O)COc2ccc(Br)cc2)CC1 | -1.9% (inactive)
26 | Cc1ccc(C2(C(F)(F)F)N=C3Sc4cc(C)cc(C)c4N3C(=O)N2)cc1 (stereo not given) | 7.1% (inactive)
27 | CCCNC(=S)NC1CC2CCCC(C1)N2CC(C)C (stereo not given) | 5.3% (inactive)
28 | Cc1ccccc1NC(=S)Nc1cccc([N+](=O)[O-])c1 | -16.9% (inactive)
29 | CC(=O)c1cn(CCCCCCCCCCn2cc(C(C)=O)c(=O)[nH]c2=O)c(=O)[nH]c1=O | 5.5% (inactive)
30 | Cc1ccc(Nc2nc(C)cc(C)c2C(N)=O)cc1 | 7.1% (inactive)
31 | CSc1nc(N(C)NC(=O)c2cccc(C)c2)c2ccccc2n1 | 83.3% (active)
32 | Cc1ccc(-c2nc3ccccc3[nH]2)cc1N | 4.2% (inactive)
33 | Cc1ccc(-c2csc(NC(=O)Cc3cccs3)n2)cc1C | 1.5% (inactive)
34 | O=C1CSC(c2cccc(F)c2)N1c1ccc(O)cc1 (stereo not given) | -1.8% (inactive)
35 | Cc1cc(/C=N/NC(=O)CC2(C)OCCO2)c(C)n1-c1ccc(Cl)c(Cl)c1 | -7.1% (inactive)
36 | Cc1cc(-c2ccccc2)nc(N2CCC(C(=O)NC34CC5CC(CC(C5)C3)C4)CC2)n1 | -5.8% (inactive)
37 | CCOC(=O)c1c(NC(=S)Nc2ccccc2)sc2c1CCN(C)C2 | 12.8% (inactive)
38 | O=C(c1ccccn1)c1ncc(C(F)(F)F)cc1Cl | 2.2% (inactive)
39 | O=C(CN1C(=O)C2C3C=CC(C3)C2C1=O)Nc1nc(-c2ccccn2)cs1 (stereo not given) | 11% (inactive)
40 | COc1ccc(-c2nnc(SCC(=O)NC3CCCCC3)o2)cc1OC | 87.2% (active)
41 | O=[N+]([O-])c1ccc(NCCCN2CCOCC2)c(Cl)c1 | -2.6% (inactive)
42 | CC(O)CN(Cc1ccc(Cl)cc1)CC(C)O (stereo not given) | -2.6% (inactive)
43 | COc1ccc(CCN(Cc2cc3cccc(C)c3[nH]c2=O)C(=O)N2CCCC2)cc1OC | 91.4% (active)
44 | COc1cccc(NC(=O)Cc2ccc(C)cc2)c1 | 3.7% (inactive)
45 | COc1ccccc1CNC(=O)c1ccc(SC)cc1OC | 18.6% (inactive)
46 | COc1ccc(C(C(=O)NCc2ccccc2)N(Cc2cccs2)C(=O)c2cnccn2)cc1 (stereo not given) | 2.9% (inactive)
47 | Cc1ccc(NC(=S)Nc2ncccc2C)c(C)c1 | 2.5% (inactive)
48 | CC(C)NC(=O)CSc1nnc(COc2ccccc2Cl)o1 | 6.7% (inactive)

Row | Structure (SMILES) | inhibition
49 | Cc1cc2cc(CNC(=O)c3cccs3)ccc2[nH]1 | 11.4% (inactive)
50 | COc1cc(CC(=O)NCc2cccs2)cc(OC)c1OC | 4.1% (inactive)
51 | O=C(Nc1cc(-c2nn(CC(=O)N3CCCCC3)c(=O)c3ccccc23)ccc1N1CCOCC1)c1ccc(Cl)cc1 | 12.6% (inactive)
52 | Cc1ccoc1C(=O)Nc1cccc(Oc2ccccc2)c1 | -7.5% (inactive)
53 | CS(=O)(=O)c1sc2nc(-c3ccccc3)cc(-c3ccccc3)c2c1N | -20.3% (inactive)
54 | Cc1cc(C)c2c(-n3cccc3)c(NC(=O)OCc3ccccc3)sc2n1 | 25.4% (inactive)
55 | CC(C)CNC(=S)NNC(=O)c1nn(C)cc1Cl | 5.2% (inactive)
56 | O=C(Nc1ccn(Cc2ccccc2F)n1)c1ccc(COc2ccc(Cl)cc2Cl)o1 | 4.3% (inactive)
57 | COc1ccc(OC)c(/C=N/NC(=O)CSc2nnc(C)n2-c2ccccc2)c1 | 0.9% (inactive)
58 | CCCN(Cc1cc2cccc(C)c2[nH]c1=O)S(C)(=O)=O | -13.9% (inactive)
59 | Cc1cc(C(=O)CSc2nc(N)cc(=O)[nH]2)c(C)n1CCc1ccc(Cl)cc1 | 16.5% (inactive)
60 | Cc1c(NC(=O)/C=C/C(=O)O)cccc1[N+](=O)[O-] | 3.3% (inactive)
61 | Cc1cccc(NC(=O)C(C)N2C(=O)C3C4CC(C(Br)C4Br)C3C2=O)c1 (stereo not given) | 8.5% (inactive)
62 | CCC(=O)Nc1cccc(NC(=O)c2cccnc2)c1 | 7.8% (inactive)
63 | O=C(Cn1ccc([N+](=O)[O-])n1)NCc1cccs1 | 7.9% (inactive)
64 | COc1cc(/C=C2\SC(=S)N(Nc3ncc(C(F)(F)F)cc3Cl)C2=O)cc(OC)c1OC | 14.4% (inactive)
65 | Cc1cc(C)n(-c2nnc(C)n2NC(=O)c2cccc(Cl)c2)n1 | -8.8% (inactive)
66 | CN(C)c1ccnc(Oc2ccc(F)cc2)c1C#N | -15.3% (inactive)
67 | CC(CCc1ccccc1)NC(=O)c1ccc(Br)o1 (stereo not given) | 95.4% (active)
68 | COC(=O)c1ccc(S(=O)(=O)N2CCC(c3nc4ccccc4o3)CC2)cc1 | -1.2% (inactive)
69 | NS(=O)(=O)c1cccnc1Nc1cccc(Cl)c1 | -4.5% (inactive)
70 | S=c1nccc(-c2cc(Cl)sc2Cl)[nH]1 | 2% (inactive)
71 | COc1ccc(C(=O)NN(C)c2nc(-c3ccccc3)cc(C)c2S(C)(=O)=O)cc1 | 16.7% (inactive)
72 | COc1ccc(CC(=O)Nc2ccc(-c3nnc(-c4ccc(C)cc4)o3)cc2)cc1 | -1.2% (inactive)

Row | Structure (SMILES) | inhibition
73 | C=CCn1c(SCC(=O)c2ccc(Br)cc2)nnc1C(C)NC(=O)Cc1ccc(OC)cc1 (stereo not given) | 12.4% (inactive)
74 | Cc1nnsc1S(=O)(=O)Cc1ccccc1Cl | 1.2% (inactive)
75 | COc1ccc(CN(C(=O)CSc2nnc(-c3ccc(OC)c(OC)c3)o2)c2ccc(F)cc2)cc1 | 17.6% (inactive)
76 | CCNC(=O)c1sccc1-n1cccc1 | 32% (inactive)
77 | Cn1c(NN)nc2sc3c(c2c1=O)CCC3 | 27.5% (inactive)
78 | CCc1ccc(Nc2ncc3c(n2)CC(c2ccco2)CC3=O)cc1 (stereo not given) | -20.6% (inactive)
79 | CCOc1ccccc1N=C1NC(=O)CS1 | -6.9% (inactive)
80 | CN(NC(=O)c1ccccc1)c1nc2ccccc2nc1C(F)(F)F | 11.7% (inactive)
81 | CCOC(=O)c1ccc(NC(=O)CS(=O)(=O)c2cn(CC)c3ccccc23)cc1 | 7% (inactive)
82 | Cc1ccc(C2C(C#N)C(C#N)N3CCCN23)cc1 (stereo not given) | -8% (inactive)
83 | O=C(c1ccccc1)C(Cn1cncn1)C(Sc1ccccc1)c1ccccc1 (stereo not given) | 0.1% (inactive)
84 | CC(=O)c1cccc(NC(=O)C2CCCN2S(=O)(=O)c2cccc3nsnc23)c1 (stereo not given) | -0.5% (inactive)
85 | Cc1cccc(N2CCN(S(=O)(=O)c3ccc4[nH]c(=O)c(=O)[nH]c4c3)CC2C)c1 (stereo not given) | 3.1% (inactive)
86 | O=C(CSCc1ccccc1Cl)NNC(=O)c1ccccc1 | 2.9% (inactive)
87 | c1ccc(Nc2nc(N3CCOCC3)c3ccccc3n2)cc1 | -8.6% (inactive)
88 | CCc1nnc(NC(=O)CSc2nc3ccccc3c(=O)n2CCCOC)s1 | 1.6% (inactive)
89 | COCCNS(=O)(=O)c1cc(Br)ccc1OC | -35.9% (inactive)
90 | Cc1ccc2c(c1)-c1c(ssc1=S)C(C)(C)N2C(=O)CN1C(=O)c2ccccc2C1=O | -19.4% (inactive)
91 | Cc1cc(C(F)F)n2nc(C(=O)Nc3ccc(S(=O)(=O)NC45CC6CC(CC(C6)C4)C5)cc3)nc2n1 | 5.2% (inactive)
92 | O=C(NCCCN1CCOCC1)c1cnn2c(-c3ccccc3)cc(-c3ccccc3)nc12 | 12% (inactive)
93 | CC1CC(C)CN(S(=O)(=O)c2cccc(C(=O)N3C(=O)c4cccc(N)c4C3=O)c2)C1 (stereo not given) | -20.1% (inactive)
94 | Cn1c2c(c(=O)n(C)c1=O)[C@@H]1c3c(ccc4ccccc34)OC[C@@H]1CO2 | -9% (inactive)
95 | CCCCCCC12CCC(C(=O)O)(CC1)CC2 | 25.1% (inactive)
